Assay outcomes (PubChem BioAssay)
Most compounds without a hit are left out; they make up all but 2.4% or so of the library.
CHRM1 antagonist – human M1 muscarinic receptor antagonists, primary screen, CHO-K1 cells, Fluo-8 calcium fluorescence, 1536-well; Muscarinic acetylcholine receptor M1 (Homo sapiens), P11229; CHO-K1 hM1, ACh EC80 antagonist; inhibition, % at 3 µM; actives 1.3% (n = 360,000);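 active means percent inhibition above its own plate's cutoff, namely the mean of that plate's compound wells plus 3 SD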;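 further: peak over basal fluorescence ratio during 140 s after agonist addition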
Target sequence (P11229 whole entry, looked up): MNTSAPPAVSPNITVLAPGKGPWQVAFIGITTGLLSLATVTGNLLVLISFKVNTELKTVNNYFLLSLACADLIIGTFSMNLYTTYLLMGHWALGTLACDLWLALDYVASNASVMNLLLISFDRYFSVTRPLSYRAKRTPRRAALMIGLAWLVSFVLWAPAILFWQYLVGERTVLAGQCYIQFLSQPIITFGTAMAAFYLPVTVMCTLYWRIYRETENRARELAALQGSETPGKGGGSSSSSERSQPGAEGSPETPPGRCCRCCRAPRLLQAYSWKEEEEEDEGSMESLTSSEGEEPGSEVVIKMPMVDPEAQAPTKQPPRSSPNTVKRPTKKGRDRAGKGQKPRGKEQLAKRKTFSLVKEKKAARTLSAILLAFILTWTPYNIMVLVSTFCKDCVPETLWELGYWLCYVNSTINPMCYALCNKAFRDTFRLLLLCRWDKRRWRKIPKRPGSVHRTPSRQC
CHO-K1 Ca antag – M1 antagonist counterscreen hit in parental CHO-K1 cells | ATP-induced calcium, Fluo-8 fluorescence | inhibition, % at 3 µM | actives 0.6% (n = 360,000) | AID 602250;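 active means inhibition above a per-plate cutoff, the plate's mean sample inhibition plus 3 SD, cut at about 24% in these data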
CHO-K1 Ca ag – counter-screen for M1 agonists: effect in parental CHO-K1 cells. Fluo-8 calcium fluorescence; scaled to maximal ATP response, vehicle zero. activation, % at 3 µM. actives 0.48% (n = 360,000); in the data active means activation above about 15%;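 further: untransfected CHO-K1 host cells lacking M1 receptor as counterscreen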
CHO-K1 Ca PAM – nonselective calcium activators in parental CHO-K1 cells, primary screen, counter-screen for M1 PAM project, cell-based, Fluo-8 calcium fluorescence, full deck, 1536-well; ATP EC20; 0% at ATP EC20, 100% at ATP max; activation, % at 3 µM; actives 0.02% (n = 360,000); AID 602247, 2012;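 active means activation above the run cutoff, the mean activation of all test compounds plus 3 SD, cut at about 40% in these data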;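 further: peak over basal fluorescence ratio in a 140 s read after ATP addition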
M1 PAM – human M1 muscarinic receptor positive allosteric modulators, primary screen, CHO-K1 cells, Fluo-8 calcium fluorescence, 1536-well; Muscarinic acetylcholine receptor M1 (Homo sapiens), P11229; CHO-K1 hM1, ACh EC20; 0% = ACh EC20, 100% = maximal ACh; activation, % at 3 µM; actives 0.088% (n = 360,000); AID 588819, 2011; in the data active means activation above about 19%, passing the limit was not always enough
M1 ag – human M1 muscarinic receptor agonists, primary screen, Fluo-8 calcium fluorescence, CHO-K1 cells, HTS; activation, % at 3 µM; Muscarinic acetylcholine receptor M1 (Homo sapiens), P11229; CHO-K1 hM1, agonist mode; 0% DMSO, 100% acetylcholine EC100; actives 0.33% (n = 360,000); AID 588814, 2011;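 active means activation above the run's mean compound activation plus 3 SD, cut at about 16% in these data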;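 further: peak over basal fluorescence ratio within a 140 s kinetic read after compound addition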
Large screens that a line does not name were inactive.

COc1ccc(C(N)c2csc(Nc3cc(Oc4ccccc4)ncn3)n2)cc1 (stereo unspecified)	CHRM1 antagonist 82.4
COc1ccc(NC(=O)CCN2CCN(S(=O)(=O)c3cc(Cl)ccc3OC)CC2)cc1	CHO-K1 Ca PAM 62
Cc1ccc(S(=O)(=O)NC(=O)C2(C)CCN2C(=O)Cc2ccc(-c3ccccc3)cc2)cc1 (stereo unspecified)	none
CCOC(=O)C1CCN(CC(C)(C)NS(=O)(=O)c2ccccc2)CC1	CHO-K1 Ca ag 19
O=C1NC[C@H](CCCCN2C[C@H](Cc3ccccc3)N(CC3CCCCC3)C(=O)C2=O)N(CCC2CCCCC2)C1=O	none (no result: CHRM1 antagonist, M1 PAM, M1 ag)
CCCC(CNC(C)=O)(C1=CCCCC1)c1ccccc1 (stereo unspecified)	none
O=C(O)c1ccccc1C(=O)Nc1ccc(Br)c(C(F)(F)F)c1	none
Fc1ccc(OCCOCCN2CCCC2)cc1	none
CCSc1nsc(NC(=O)Nc2cccc(F)c2)n1	CHRM1 antagonist 38, CHO-K1 Ca ag 18
Cn1c(N2CCN(C(=O)Nc3ccc(F)cc3)CC2)nc2ccccc21	none
CCOC(=O)C1=C(NC(=S)NC(=O)c2ccccc2)c2ccccc2CC1(C)CC (stereo unspecified)	CHO-K1 Ca ag 20
CCN(CC)S(=O)(=O)c1ccc(NC(=O)c2cc(-c3cccs3)nc3ccccc23)cc1	none
CCCCCC(C)NC(=O)CN1C(=O)NC(C)(c2ccc3ccccc3c2)C1=O (stereo unspecified)	M1 ag 18
COCc1cc(C)nc(SCC(=O)Nc2cccc3cccnc23)c1C#N	CHO-K1 Ca antag 25
Cc1cc(NC(c2cccnc2)c2ccc3cccnc3c2O)no1 (stereo unspecified)	none
O=C(c1[nH]ncc1-c1ccccc1)C1CO1 (stereo unspecified)	CHO-K1 Ca ag 19
CC1CC(C)CN(S(=O)(=O)c2ccc3c(c2)CC(=O)N3)C1 (stereo unspecified)	none
COc1ccc(S(=O)(=O)NCCSCc2ccco2)cc1Cl	M1 PAM 22.5
COc1ccc(C2N(c3ccccc3)C(=O)C2(F)F)cc1OC (stereo unspecified)	none
CCCCc1cc2ccccc2c(OCCN(C)C)n1	CHRM1 antagonist 56
CN(Cc1ccccc1O)CC1CCCN(CCc2ccc(Cl)cc2)C1 (stereo unspecified)	CHRM1 antagonist 80
CCOC(=O)C1CCN(C(=O)CN2C(=O)COc3ccc(C(C)(C)C)cc32)CC1	none
CCCCCn1c(=O)[nH]c2cc(C(=O)O)ccc2c1=O	none
Cc1ccc(NC(=O)c2ccc(CN3CCc4ccccc4C3)cc2)cc1	none
NC(=O)c1ccsc1NC(=O)COC(=O)Cc1ccsc1	none
C[C@@H]1CN([C@H](C)CO)C(=O)CCCn2nncc2CO[C@@H]1CN(C)S(=O)(=O)c1cccc(F)c1	none
O=C(Nc1ccccc1)Nc1cc(OCC(F)(F)F)cc(OCC(F)(F)F)c1	CHRM1 antagonist 25, CHO-K1 Ca antag 32
C=CC(=O)Nc1ccc(CN2C(=O)N(c3c(Cl)c(OC)cc(OC)c3Cl)Cc3cnc(NCCCCN(CC)CC)nc32)cc1	CHRM1 antagonist 39
COCCNC(=O)c1cccc(OC2CCN(Cc3ccc(C(=O)OC)cc3)CC2)c1	CHRM1 antagonist 70.5, M1 ag 19.2
C=CCc1ccccc1OCCNCCCOC	CHO-K1 Ca antag 23.7
Cc1cc(C)c(NS(=O)(=O)c2ccc3c(c2)n(C)c(=O)n3C)c(C)c1	none
CC1(C)CC(NC(=O)c2cc(S(=O)(=O)N3CCOCC3)c(Cl)cc2Cl)CC(C)(C)N1	M1 PAM 30.6
CN(C(=O)c1ccc2c(c1)SC1=NS(=O)(=O)CCN12)C(c1ccccc1)c1ccccc1	CHRM1 antagonist 41
CN(Cc1cccs1)c1nc(-c2cccnc2)nc2ccccc12	CHRM1 antagonist 35
COC(=O)c1ccc(S(=O)(=O)NCCc2ccccc2OC)n1C	CHO-K1 Ca ag 17.8
CN(C)CCCN1c2ccccc2Sc2ccc3ccccc3c21	CHRM1 antagonist 82
O=c1c2ccccc2ncn1-c1ccc([N+](=O)[O-])cc1Cl	CHO-K1 Ca antag 24.0
O=C(COC(=O)c1ccc[nH]c1=O)NC1CCCc2ccccc21 (stereo unspecified)	none
CCOC(=O)c1c(C)[nH]c(C(=O)OCC(=O)Nc2sccc2C(N)=O)c1C	CHRM1 antagonist 30.7, CHO-K1 Ca ag 17.4
COc1ccc(C(=O)Nc2nnc(CCc3ccccc3)s2)c(OC)c1	CHO-K1 Ca antag 35
CC(NC(=O)CN1CCCC1)C12CC3CC(CC(C3)C1)C2 (stereo unspecified)	none
Cc1cc2cc(CNC(=O)c3ccc(S(=O)(=O)N4CCCCC4)cc3)ccc2n1C	none
O=C1CSC(=S)N1/N=C/c1cc(Br)c(O)c(Br)c1	CHRM1 antagonist 89.8, CHO-K1 Ca antag 45.0, CHO-K1 Ca ag 106.3, M1 ag 251.0
Cc1ccnc2nc(C(=O)OCC(=O)NC3CCC(C)CC3)nn12 (stereo unspecified)	none
NC(CC(=O)NC(c1ccccc1)(c1ccccc1)c1ccccc1)C(=O)O (stereo unspecified)	none
CC(c1ccccc1)n1c(N2CCNCC2)nc2c1c(=O)[nH]c(=O)n2C (stereo unspecified)	CHRM1 antagonist 69
Cc1c(CCOC(=O)C23CC4CC(CC(C4)C2)C3)sc[n+]1Cc1ccccc1	CHRM1 antagonist 64
Cc1ccc(Cl)c(NC(=O)COC(=O)c2nn(-c3ccccc3)cc2O)c1Cl	none
CCOC(=O)Cn1cc(C#N)c(=O)[nH]c1=O	none
CC1(c2ccccc2)NC(=O)N(CC(=O)Nc2ccccc2N2CCCCC2)C1=O (stereo unspecified)	M1 ag 22.3
COc1ccc(NC(=O)CCN2CCN(S(=O)(=O)c3ccc(Br)cc3)CC2)cc1	none
CC(=O)c1cccc(OCc2cc(C(=O)N3CCSCC3)no2)c1	none
Cc1nnc2ccc(-c3cccc(NS(=O)(=O)c4ccccc4Cl)c3)nn12	none
CN(C)c1nc(-c2ccccc2)nnc1C(F)(F)F	none
COc1ccc(N2CC(O)(c3ccc(OC(F)F)cc3)[N+]3=C2CCCC3)cc1 (stereo unspecified)	CHRM1 antagonist 42.2
Cc1ccc(C(=O)c2nccn2C)cc1C	none
COc1ccccc1NC(=O)C(Sc1ccccc1)c1ccccc1 (stereo unspecified)	none
CSc1ccc(CN(C)C(=O)C(Cc2ccccc2)NC(=O)c2ccccc2)cc1 (stereo unspecified)	CHRM1 antagonist 44
